Assay results: PubChem BioAssay (NCI)
This is part of a sample that, as a whole, favours compounds with a hit. Of some 83,000 tested, about 20% had one in any assay.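 Each cell line was grown in a 96-well plate and treated with one concentration of compound for 48 hours. Values below 10 were considered active.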 A number with no mark means an inactive call. Calls of active or inactive are those of the source.

The molecules below were run on MDA-MB-468 breast (assay: NCI-60 one-dose screen, 48 h (100 = growth as untreated, 0 = no growth, -100 = all killed)). Conditions: 10 µM unless noted.

SMILES | growth
O/N=C1\c2ccccc2-c2ccc(Br)cc21 | 108%
C=C1C(=O)O[C@H]2[C@H]1CC/C(COC(=O)C(C)c1ccc(CC(C)C)cc1)=C\CC[C@@]1(C)O[C@@H]21 (stereo not given in full) | 6.36% (active)
O=C(Nc1ccc(-n2ccc3c(NC(=O)c4ccccc4)ncnc32)cc1)Nc1ccc(Cl)c(Cl)c1 | -36.7% (active)
COC1OC(CO)C(OC)C(O)C1O (stereo not given) | 87.1%
COc1ccc(C2OCC(C)(C)CO2)cc1OC | 92.4%
CN(C)c1oc(C2OC2c2ccccc2)nc1C#N (stereo not given) | 90.3%
CO[C@H]1/C=C/O[C@@]2(C)Oc3c(C)c(O)c4c(c3C2=O)C(=O)C(/C=N/N(c2ccccc2)c2ccccc2)=C(NC(=O)/C(C)=C\C=C\[C@H](C)[C@H](O)[C@@H](C)[C@@H](O)[C@@H](C)[C@H](OC(C)=O)[C@@H]1C)C4=O | -2.58% (active)
O=C(N/N=C\c1cc(Cl)ccc1O)c1ccncc1 | 36.9%
CCOC(=O)c1nnn(C(Cc2ccccc2Cl)C(=O)OCC)c1C (stereo not given) | 110%
Cc1cc(SCc2ccc(Cl)cc2Cl)nc(SCc2ccc(Cl)cc2Cl)n1 | 104%
O=C1C2=C(CCN(Cc3ccccc3)C2)N2CCN=C2N1Cc1ccc(F)cc1F | 5.49% (active)
N#CC(C#N)=Cc1c(-c2ccccc2)[nH]c2ccccc12 | 32%
CCn1c2ccc(/C=N/N(C)S(=O)(=O)CCN(C)C)cc2c2cc(/C=N/N(C)S(=O)(=O)CCN(C)C)ccc21 | 40.4%
CCC([N+](=O)[O-])S(=O)(=O)c1ccc(C)cc1 (stereo not given) | 91.3%
Cc1ccc(CSC(=N)N)cc1C | 104%
CCc1ccc(-c2nnc(COc3ccc(-c4nc5ccc(C)cc5[nH]4)cc3OC)o2)cc1 | 63.1%
O=C(Cn1cc(CN2CCN(c3ccnc4cc(Cl)ccc34)CC2)nn1)Nc1cccc([N+](=O)[O-])c1 | 92.8%
COc1ccc(-c2cc(-c3cc(OC)ccc3O)[nH]c(=O)c2C#N)cc1 | 59.5%
O=[N+]([O-])c1ccc(N/N=C/c2cccc3ccccc23)nc1 | 77.2%
O=c1scc(-c2ccc(C(F)(F)F)cc2)s1 | 72.5%

SMILES | growth
CNC(=O)c1cccnc1 | 106%
C#CCOCC1CN(C)C(=O)O1 (stereo not given) | 118%
NCCC(=O)c1ccc(Cl)cc1 | 113%
O=C(/C=C/c1cn(-c2ccccc2)nc1-c1ccccc1)CCC(=O)NO | 101%
COc1ccc(-c2nc3ncccn3c2-c2nnc(-c3ccc(F)cc3)o2)cc1 | 100%
COc1ccc(/C=C2\CCCC3=C2N=C2SC(C)=CN2C3c2ccc(OC)cc2)cc1 (stereo not given) | 85.1%
C=C1CC[C@@H]2[C@](C)(COC(C)=O)[C@H](OC(C)=O)CC[C@@]2(C)[C@@H]1CC(Sc1ccccc1)C1=CCOC1=O (stereo not given in full) | -61.1% (active)
NC(N)=Nc1ccc(Oc2cccc(NC(N)=Nc3ccc(Cl)c(C(F)(F)F)c3)c2)cc1 | 10.1%
CC1=C2[C@@H](CC1)[C@]1(C)O[C@@](c3ccccc3)(C[C@H]1OC(=O)CO)[C@H]2OC(=O)/C=C/c1ccccc1 | 91.1%
Cc1cnc(C=O)c2cccc([N+](=O)[O-])c12 | 89.7%
COC(=O)[C@]12CCC(C)(C)C[C@H]1C1=CC[C@@H]3[C@@]4(C)C/C(=C/c5cccnc5)C(=O)C(C)(C)[C@@H]4CC[C@@]3(C)[C@]1(C)CC2 | -22.5% [100 µM] (active)
O=S(=O)(NCCCNc1nccc(-c2[nH]c(-c3ccccc3)nc2-c2ccc(F)c(O)c2)n1)c1cccc(F)c1 | 66.5%
O=C(c1ccccc1)N1N=C(c2ccc(-n3ccc(C(F)(F)F)n3)cc2)CC1c1ccc[nH]1 (stereo not given) | 86%
Nc1ccc(C2=Nc3cccc4cccc(c34)S2)cc1 | 0.26% (active)
O=C(NNc1nc2cc(F)c(F)cc2n2c(CN3CC4CNCC4C3)ccc12)c1ncccn1 (stereo not given) | -10.6% (active)
COc1ccc(-c2nc3ccccn3c2/C=C/C(=O)c2cc(OC)c(OC)c(OC)c2)cc1OC | 8.94% (active)
COc1cc2c(c3c1c(=O)c1cccc(F)c1n3C)C=CC(C)(C)O2 | 42.7%
Cc1ccccc1/C=C/C(=O)c1cccc(OCCCCOc2cccc(C(=O)/C=C/c3ccccc3C)c2)c1 | 86.1%
CC(=O)c1c[nH]c2ccccc12 | 104%
O=C(CBr)OCc1ccc([N+](=O)[O-])o1 | 109%
